# In PubChem BioAssay (NCI):
# The panel holds about 79,000 compounds, 15% with a hit somewhere; the sample as a whole holds those more often. Unmarked numbers belong to inactive results. The source made the active and inactive calls. Cut-off read from the data, not from the text of the source: active = growth inhibition above about 70%; inactive = the rest.
# What was measured:
# [1] = NCI Yeast Anticancer Drug Screen. Data for the rad52 strain (AID 147);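 note: 0% = growth of vehicle-treated control cultures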; settings: S. cerevisiae rad52 mutant growth inhibition, hits give high values
# How it was run: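 Screen used a yeast mutant impaired in DNA repair. After compound exposure, growth was measured. Values reflect inhibition compared with vehicle-treated cells.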
# [2] = NCI Yeast Anticancer Drug Screen. Data for the wt1 strain (AID 149);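 note: 0% = growth of vehicle-treated wt1 cultures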; settings: S. cerevisiae wt1 strain (SPY 50644) growth inhibition, hits give high values
# How it was run: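 Vehicle-normalised growth inhibition; strain wt1; compound exposure.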
# [3] = NCI Yeast Anticancer Drug Screen. Data for the rad50EPP+ strain (AID 151);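 note: 0% = growth of vehicle-treated control cultures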; settings: S. cerevisiae rad50 mutant strain, hits give high values
# How it was run: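 Exposing the rad50EPP+ strain to each compound, growth was compared with vehicle-only cultures to give inhibition.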
# [4] = NCI Yeast Anticancer Drug Screen. Data for the mgt1 strain (AID 153); settings: S. cerevisiae mgt1 mutant growth inhibition, hits give high values
# How it was run: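 Genetically defined yeast (mgt1) treated with compound; inhibition of growth expressed against vehicle-treated controls.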
# [5] = NCI Yeast Anticancer Drug Screen. Data for the rad50 strain (AID 155);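 note: 0% = growth of vehicle-only cultures of the same strain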; settings: S. cerevisiae rad50 strain growth inhibition, hits give high values
# How it was run: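 A DNA repair-deficient yeast mutant serves as the test organism; compound-induced growth inhibition is calculated against vehicle-treated cells.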
# [6] = NCI Yeast Anticancer Drug Screen. Data for the mec2-1 strain (AID 157); settings: S. cerevisiae mec2-1 strain, hits give high values
# How it was run: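 Readout is yeast growth inhibition, normalised to vehicle-treated controls, in the mec2-1 strain exposed to compound.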
# [7] = NCI Yeast Anticancer Drug Screen. Data for the rad14 strain (AID 159);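 note: 0% = growth of vehicle-treated control cultures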; settings: S. cerevisiae rad14 strain growth inhibition, hits give high values
# How it was run: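 Vehicle-treated cultures served as the baseline for growth inhibition of a DNA repair-mutant yeast strain exposed to each compound.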
# [8] = NCI Yeast Anticancer Drug Screen. Data for the sgs1 mgt1 strain (AID 161);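 note: 0% = growth of cultures given vehicle only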; settings: S. cerevisiae sgs1 mgt1 strain, hits give high values
# How it was run: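 Compounds are added to genetically altered yeast, and growth is compared with cultures given vehicle alone to give percent inhibition.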
# [9] = NCI Yeast Anticancer Drug Screen. Data for the CLN2oe strain (AID 163);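 note: 0% = growth of vehicle-only control cultures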; settings: S. cerevisiae CLN2oe strain, hits give high values
# How it was run: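 Values reflect how much compound exposure reduced yeast growth, referenced to vehicle-exposed cells. Assay organism is a strain with a defined genetic change affecting cell-cycle control.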
# [10] = NCI Yeast Anticancer Drug Screen. Data for the cln2 rad14 strain (AID 165);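 note: 0% = growth equal to vehicle treated cultures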; settings: S. cerevisiae cln2 rad14 strain, hits give high values
# How it was run: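 Relative to vehicle controls, growth inhibition of compound-treated cln2 rad14 yeast was recorded.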
# [11] = NCI Yeast Anticancer Drug Screen. Data for the bub3 strain (AID 167); settings: S. cerevisiae bub3 mutant strain, hits give high values
# How it was run: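 Inhibition values come from growth of compound-treated mutant yeast normalised to vehicle-treated controls.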
# [12] = NCI Yeast Anticancer Drug Screen. Data for the wt2 strain (AID 169);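 note: 0% = growth of vehicle-treated yeast cultures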; settings: S. cerevisiae wt2 strain growth inhibition, hits give high values
# How it was run: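 Values express reduction in yeast growth under compound treatment, referenced to vehicle-treated cells.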
# [13] = NCI Yeast Anticancer Drug Screen. Data for the mlh1 strain (AID 171);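 note: 0% = growth of vehicle-treated control cultures of the same strain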; settings: S. cerevisiae mlh1 strain growth inhibition, hits give high values
# How it was run: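 Steps: expose the defined-mutant yeast strain to compound; expose a parallel culture to vehicle; measure growth; express compound effect as inhibition relative to the vehicle culture.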
# [14] = NCI Yeast Anticancer Drug Screen. Data for the mlh1 rad18 strain (AID 175); settings: S. cerevisiae mlh1 rad18 strain growth inhibition, hits give high values
# How it was run: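 Test agents were incubated with a yeast strain of defined genotype (DNA damage repair defect). Inhibition of growth was derived by comparison with vehicle-exposed cultures.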
# [15] = NCI Yeast Anticancer Drug Screen. Data for the rad18 strain (AID 177); settings: S. cerevisiae rad18 mutant growth inhibition, hits give high values
# How it was run: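 A genetically defined yeast mutant impaired in DNA damage repair was treated with test compounds, then its growth was measured against cultures receiving vehicle alone.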
# [16] = at 5.0 µM (retest, dose inferred, filed as 0.5)
# [17] = at 50.0 µM (retest, dose inferred, filed as 5.0)
compound,measurement,setting,value
Cc1cccc2c1C1c3c(C)cccc3C(CC(=O)O)CC1CC2 (stereo unspecified),growth inhibition,[1]; at 1.2 µM,13%
same,growth inhibition,[1]; at 3.7 µM,92% (active)
same,growth inhibition,[1]; at 11.0 µM,97% (active)
same,growth inhibition,[1]; at 33.0 µM,95% (active)
same,growth inhibition,[1]; at 100.0 µM,88% (active)
same,growth inhibition,[2]; at 1.2 µM,2%
same,growth inhibition,[2]; at 3.7 µM,77% (active)
same,growth inhibition,[2]; at 11.0 µM,98% (active)
same,growth inhibition,[2]; at 33.0 µM,96% (active)
same,growth inhibition,[2]; at 100.0 µM,92% (active)
same,growth inhibition,[3]; at 1.2 µM,15%
same,growth inhibition,[3]; at 3.7 µM,25%
same,growth inhibition,[3]; at 11.0 µM,53%
same,growth inhibition,[3]; at 33.0 µM,66%
same,growth inhibition,[3]; at 100.0 µM,48%
same,growth inhibition,[4]; at 1.2 µM,0%
same,growth inhibition,[4]; at 3.7 µM,47%
same,growth inhibition,[4]; at 11.0 µM,98% (active)
same,growth inhibition,[4]; at 33.0 µM,97% (active)
same,growth inhibition,[4]; at 100.0 µM,92% (active)
same,growth inhibition,[5]; at 1.2 µM,13%
same,growth inhibition,[5]; at 3.7 µM,90% (active)
same,growth inhibition,[5]; [16],22%
same,growth inhibition,[5]; at 11.0 µM,97% (active)
same,growth inhibition,[5]; at 33.0 µM,93% (active)
same,growth inhibition,[5]; [17],96% (active)
same,growth inhibition,[5]; at 50.0 µM,99% (active)
same,growth inhibition,[5]; at 100.0 µM,85% (active)
same,growth inhibition,[6]; at 1.2 µM,5%
same,growth inhibition,[6]; at 3.7 µM,61%
same,growth inhibition,[6]; [16],8%
same,growth inhibition,[6]; at 11.0 µM,98% (active)
same,growth inhibition,[6]; at 33.0 µM,96% (active)
same,growth inhibition,[6]; [17],98% (active)
same,growth inhibition,[6]; at 50.0 µM,99% (active)
same,growth inhibition,[6]; at 100.0 µM,90% (active)
same,growth inhibition,[7]; at 1.2 µM,5%
same,growth inhibition,[7]; at 3.7 µM,83% (active)
same,growth inhibition,[7]; at 11.0 µM,98% (active)
same,growth inhibition,[7]; at 33.0 µM,95% (active)
same,growth inhibition,[7]; at 100.0 µM,90% (active)
same,growth inhibition,[8]; [16],11%
same,growth inhibition,[8]; [17],98% (active)
same,growth inhibition,[8]; at 50.0 µM,99.5% (active)
same,growth inhibition,[9]; at 1.2 µM,16%
same,growth inhibition,[9]; at 3.7 µM,90% (active)
same,growth inhibition,[9]; at 11.0 µM,99% (active)
same,growth inhibition,[9]; at 33.0 µM,94% (active)
same,growth inhibition,[9]; at 100.0 µM,88% (active)
same,growth inhibition,[10]; [16],6%
same,growth inhibition,[10]; [17],98% (active)
same,growth inhibition,[10]; at 50.0 µM,98.8% (active)
same,growth inhibition,[11]; at 1.2 µM,10%
same,growth inhibition,[11]; at 3.7 µM,71% (active)
same,growth inhibition,[11]; [16],6%
same,growth inhibition,[11]; at 11.0 µM,97% (active)
same,growth inhibition,[11]; at 33.0 µM,95% (active)
same,growth inhibition,[11]; [17],96% (active)
same,growth inhibition,[11]; at 50.0 µM,98.8% (active)
same,growth inhibition,[11]; at 100.0 µM,87% (active)
same,growth inhibition,[12]; at 1.2 µM,5%
same,growth inhibition,[12]; at 3.7 µM,60%
same,growth inhibition,[12]; at 11.0 µM,98% (active)
same,growth inhibition,[12]; at 33.0 µM,96% (active)
same,growth inhibition,[12]; at 100.0 µM,90% (active)
same,growth inhibition,[13]; at 1.2 µM,6%
same,growth inhibition,[13]; at 3.7 µM,71% (active)
same,growth inhibition,[13]; at 11.0 µM,98% (active)
same,growth inhibition,[13]; at 33.0 µM,97% (active)
same,growth inhibition,[13]; at 100.0 µM,90% (active)
same,growth inhibition,[14]; [16],7%
same,growth inhibition,[14]; [17],97% (active)
same,growth inhibition,[14]; at 50.0 µM,99.2% (active)
Nc1cc2c(cc1N)-c1ccccc1C2=O,growth inhibition,[1]; at 1.2 µM,-3%
same,growth inhibition,[1]; at 3.7 µM,-3%
same,growth inhibition,[1]; at 11.0 µM,2%
same,growth inhibition,[1]; at 33.0 µM,23%
same,growth inhibition,[1]; at 100.0 µM,87% (active)
same,growth inhibition,[2]; at 1.2 µM,-2%
same,growth inhibition,[2]; at 3.7 µM,-3%
same,growth inhibition,[2]; at 11.0 µM,-4%
same,growth inhibition,[2]; at 33.0 µM,3%
same,growth inhibition,[2]; at 100.0 µM,36%
same,growth inhibition,[3]; at 1.2 µM,1%
same,growth inhibition,[3]; at 3.7 µM,9%
same,growth inhibition,[3]; at 11.0 µM,18%
same,growth inhibition,[3]; at 33.0 µM,31%
same,growth inhibition,[3]; at 100.0 µM,70% (active)
same,growth inhibition,[4]; at 1.2 µM,-3%
same,growth inhibition,[4]; at 3.7 µM,-2%
same,growth inhibition,[4]; at 11.0 µM,-2%
same,growth inhibition,[4]; at 33.0 µM,1%
same,growth inhibition,[4]; at 100.0 µM,95% (active)
same,growth inhibition,[5]; at 1.2 µM,0%
same,growth inhibition,[5]; at 3.7 µM,-57%
same,growth inhibition,[5]; [16],4%
same,growth inhibition,[5]; at 11.0 µM,19%
same,growth inhibition,[5]; at 33.0 µM,37%
same,growth inhibition,[5]; [17],67%
same,growth inhibition,[5]; at 50.0 µM,71.4% (active)
same,growth inhibition,[5]; at 100.0 µM,92% (active)
same,growth inhibition,[6]; at 1.2 µM,-2%
same,growth inhibition,[6]; at 3.7 µM,-4%
same,growth inhibition,[6]; [16],0%
same,growth inhibition,[6]; at 11.0 µM,-1%
same,growth inhibition,[6]; at 33.0 µM,9%
same,growth inhibition,[6]; [17],23%
same,growth inhibition,[6]; at 50.0 µM,39%
same,growth inhibition,[6]; at 100.0 µM,70% (active)
same,growth inhibition,[7]; at 1.2 µM,-1%
same,growth inhibition,[7]; at 3.7 µM,3%
same,growth inhibition,[7]; at 11.0 µM,8%
same,growth inhibition,[7]; at 33.0 µM,26%
same,growth inhibition,[7]; at 100.0 µM,97% (active)
same,growth inhibition,[8]; [16],-8%
same,growth inhibition,[8]; [17],17%
same,growth inhibition,[8]; at 50.0 µM,-11.9%
same,growth inhibition,[9]; at 1.2 µM,-3%
same,growth inhibition,[9]; at 3.7 µM,0%
same,growth inhibition,[9]; at 11.0 µM,2%
same,growth inhibition,[9]; at 33.0 µM,2%
same,growth inhibition,[9]; at 100.0 µM,13%
same,growth inhibition,[10]; [16],-10%
same,growth inhibition,[10]; [17],15%
same,growth inhibition,[10]; at 50.0 µM,-0.1%
same,growth inhibition,[11]; at 1.2 µM,-2%
same,growth inhibition,[11]; at 3.7 µM,1%
same,growth inhibition,[11]; [16],0%
same,growth inhibition,[11]; at 11.0 µM,0%
same,growth inhibition,[11]; at 33.0 µM,4%
same,growth inhibition,[11]; [17],49%
same,growth inhibition,[11]; at 50.0 µM,45.1%
same,growth inhibition,[11]; at 100.0 µM,65%
same,growth inhibition,[12]; at 1.2 µM,-3%
same,growth inhibition,[12]; at 3.7 µM,6%
same,growth inhibition,[12]; at 11.0 µM,-2%
same,growth inhibition,[12]; at 33.0 µM,1%
same,growth inhibition,[12]; at 100.0 µM,41%
same,growth inhibition,[13]; at 1.2 µM,-1%
same,growth inhibition,[13]; at 3.7 µM,-2%
same,growth inhibition,[13]; at 11.0 µM,-2%
same,growth inhibition,[13]; at 33.0 µM,2%
same,growth inhibition,[13]; at 100.0 µM,86% (active)
same,growth inhibition,[14]; [16],0%
same,growth inhibition,[14]; [17],57%
same,growth inhibition,[14]; at 50.0 µM,68.7%
same,growth inhibition,[15]; at 1.2 µM,-3%
same,growth inhibition,[15]; at 3.7 µM,1%
same,growth inhibition,[15]; at 11.0 µM,5%
same,growth inhibition,[15]; at 33.0 µM,21%
same,growth inhibition,[15]; at 100.0 µM,93% (active)
